PubChem BioAssay (NCATS)
Inconclusive results are not listed. Unless noted, calls come from the whole dose curve; as a rule, active = well fitted curve in either direction with a large enough effect (not every such curve was filed as active); inconclusive = small, poorly fitted or top-dose-only effect, or another doubt; inactive = flat fitted curve, though single readings scatter.

What was measured:
[1] = AP1 Signaling Pathway (AID 357); conditions: ME-180 AP-1-bla reporter, EGF-induced, beta-lactamase ratio, 5 h; at 17.2 µM (top of the series) unless noted;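 note: ME-180 reporter cells stimulated with EGF at its EC50 level; % is set by controls: 0 for no effect and ±100 for the full control effect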
Method in brief: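 AP-1-bla ME-180 cells, Opti-MEM + 0.5% dialyzed FBS, plated overnight 37 °C. Cpd titration + EC50 EGF, 5 h 37 °C. CCF4 2.5 h RT; ex 405, em 460/530 ratio → %activity, AC50.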

[2] = NFAT Signaling Pathway (AID 444); conditions: Jurkat NFAT-bla M1, carbachol, beta-lactamase ratio, 5 h; at 17.2 µM (top of the series) unless noted;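 note: carbachol stimulus at about its EC50 of 1 µM final; % is set by controls: 0 for no effect and ±100 for the full control effect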
Method in brief: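 Jurkat cells carrying an NFAT-driven β-lactamase reporter and co-transfected muscarinic M1 receptor were treated with compound plus carbachol (1 uM final, an EC50 level) for 5 h at 37 °C. CCF4 loading followed for 1 h at RT; 460/530 nm ratio gave %activity.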

[3] = Stat Signaling Pathway (AID 446); conditions: ME-180 (cervical carcinoma) SIE beta-lactamase reporter, IL-6 stimulated, 5 h; at 17.2 µM (top of the series) unless noted;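 note: ME-180 cervical cancer cells given 40 pM IL-6 alongside compound; SIE-controlled beta-lactamase reporter measured as 460/530 nm FRET emission ratio; % is set by controls: 0 for no effect and ±100 for the full control effect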
Method in brief: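 Normalization used AC90 stimulation (300 pM IL-6) and AC90 inhibition (125 nM pan-JAK inhibitor at 40 pM IL-6). The underlying signal is SIE-driven beta-lactamase in ME-180 cells after 5 h IL-6 exposure with compound.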

[4] = target: Glucocorticoid receptor (Homo sapiens) (UniProt P04150); test: GR-GFP Redistribution (AID 450;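 active = compounds whose dose series gives a full or clear partial fitted curve of increased nuclear translocation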; note: potency is the fitted concentration of half-maximal effect)
Chain of Glucocorticoid receptor (Homo sapiens) (P04150 whole entry, looked up): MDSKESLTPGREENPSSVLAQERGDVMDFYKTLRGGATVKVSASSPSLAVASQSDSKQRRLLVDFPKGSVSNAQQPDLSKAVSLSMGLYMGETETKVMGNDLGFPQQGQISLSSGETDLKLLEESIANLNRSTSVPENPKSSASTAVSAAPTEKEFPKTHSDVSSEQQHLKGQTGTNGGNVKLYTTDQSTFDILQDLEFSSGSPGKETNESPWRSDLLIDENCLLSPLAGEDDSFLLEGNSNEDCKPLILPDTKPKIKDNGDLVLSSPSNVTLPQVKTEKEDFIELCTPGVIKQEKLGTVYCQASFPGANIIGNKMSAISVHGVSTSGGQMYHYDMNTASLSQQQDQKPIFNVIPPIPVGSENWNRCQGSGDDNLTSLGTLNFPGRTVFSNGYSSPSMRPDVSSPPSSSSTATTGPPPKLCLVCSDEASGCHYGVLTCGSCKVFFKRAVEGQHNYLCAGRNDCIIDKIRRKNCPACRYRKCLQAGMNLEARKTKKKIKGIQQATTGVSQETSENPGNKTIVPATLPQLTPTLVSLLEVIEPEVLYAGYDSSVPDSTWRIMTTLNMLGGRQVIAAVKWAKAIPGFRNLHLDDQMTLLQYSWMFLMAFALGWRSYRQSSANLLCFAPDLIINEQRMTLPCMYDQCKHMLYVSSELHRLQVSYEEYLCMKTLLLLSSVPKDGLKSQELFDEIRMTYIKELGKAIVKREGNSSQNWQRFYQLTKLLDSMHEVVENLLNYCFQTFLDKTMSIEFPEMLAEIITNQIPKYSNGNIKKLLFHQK

CC(C)Oc1ccc(Cc2c(O)nc(NCCCN(C)C)[nH]c2=O)cc1
inactive: activity change, negative = inhibition [1] 9.78% | activity change, negative = inhibition [2] 3.21% | activity, negative = inhibition [3] 4.27% | Potency [4] > 20.6 µM

COc1cccc(C2C(C(=O)c3sc(C)nc3C)=C(O)C(=O)N2CCN2CCOCC2)c1OC (centres undefined)
inactive: activity change, negative = inhibition [1] 3.76% | activity change, negative = inhibition [2] 12.8% | activity, negative = inhibition [3] 7.97% | Potency [4] > 20.6 µM

CCN(CC)CCCN1C(=O)C(=O)/C(=C(/O)c2ccc(C)cc2)C1c1ccccn1 (centres undefined)
inactive: activity change, negative = inhibition [1] 3.29% | activity change, negative = inhibition [2] 10.1% | activity, negative = inhibition [3] 4.05% | Potency [4] > 20.6 µM

Cc1ccccc1OCC(O)Cn1c(N2CCN(c3ccccc3)CC2)nc2c1c(=O)[nH]c(=O)n2C (centres undefined)
inactive: activity change, negative = inhibition [1] 14.4% | activity change, negative = inhibition [2] -4.3% | activity, negative = inhibition [3] -10.5% | Potency [4] > 20.6 µM

CC1(C)Cc2ccccc2-c2c1c(=O)n(-c1ccccc1)c1nnnn21
inactive: activity change, negative = inhibition [1] -13.7% | activity change, negative = inhibition [2] -24.9% | activity, negative = inhibition [3] 2.44% | Potency [4] > 20.6 µM

CCOC(=O)c1cc(CC)sc1NC(=O)C1CC1
inactive: activity change, negative = inhibition [1] -23.9% | activity change, negative = inhibition [2] 12.8% | activity, negative = inhibition [3] -13.8% | Potency [4] > 20.6 µM

COc1cccc(N2CCN(C(=O)c3ccc(=O)oc3)CC2C)c1 (centres undefined)
inactive: activity change, negative = inhibition [1] 26.8% | activity change, negative = inhibition [2] -28.2% | activity, negative = inhibition [3] -1.83% | Potency [4] > 20.6 µM

C[N+](C)(C)CCOP(=O)([O-])OC[C@H](O)CO
inactive: activity change, negative = inhibition [1] 9.55% | activity change, negative = inhibition [2] 0.0397% | activity, negative = inhibition [3] -1.98% | Potency [4] > 20.6 µM

CC(C)CCOc1ccc(Cl)cc1CN1CCOCC1
inactive: activity change, negative = inhibition [1] 26.6% | activity change, negative = inhibition [2] 5.23% | activity, negative = inhibition [3] 9.43% | Potency [4] > 20.6 µM

CN(C)CCCN1C(=O)C(O)=C(C(=O)c2cc3ccccc3o2)C1c1ccccn1 (centres undefined)
inactive: activity change, negative = inhibition [1] 7.64% | activity change, negative = inhibition [2] 7.35% | activity, negative = inhibition [3] -0.93% | Potency [4] > 20.6 µM

Cc1ccc(N(CC(O)CN2CCCC2)S(=O)(=O)c2ccc(C)cc2)cc1 (centres undefined)
inactive: activity change, negative = inhibition [1] 0.0608% | activity change, negative = inhibition [2] -19.4% | activity, negative = inhibition [3] 11.3% | Potency [4] > 20.6 µM

C=C(c1ccc(OCCO)cc1)c1ccc(OCCO)cc1
inactive: activity change, negative = inhibition [1] -5.64% | activity change, negative = inhibition [2] -1.3% | activity, negative = inhibition [3] -3.23% | Potency [4] > 20.6 µM

Cc1nnc(N2CCOCC2)c2ccccc12
inactive: activity change, negative = inhibition [1] 5.51% | activity change, negative = inhibition [2] 6.76% | activity, negative = inhibition [3] 5.08% | Potency [4] > 20.6 µM

Cc1cc(OCCN2CCOCC2)nc2ccccc12
inactive: activity change, negative = inhibition [1] -9.97% | activity change, negative = inhibition [2] 23.5% | activity, negative = inhibition [3] 1.79% | Potency [4] > 20.6 µM

CCN(CC)CCCN1C(=O)C(=O)/C(=C(/O)c2ccccc2)C1c1cc(OC)ccc1OC (centres undefined)
inactive: activity change, negative = inhibition [1] 3.34% | activity change, negative = inhibition [2] 7.04% | activity, negative = inhibition [3] 3.31% | Potency [4] > 20.6 µM

CCOc1cc(C2Nc3ccccc3C(=O)N2c2ccccc2OC)ccc1O (centres undefined)
inactive: activity change, negative = inhibition [1] 18.3% | activity change, negative = inhibition [2] 6.73% | activity, negative = inhibition [3] 5.03% | Potency [4] > 20.6 µM

COCc1[nH]nc2c1C(c1ccnc3ccccc13)C(C#N)=C(N)O2 (centres undefined)
inactive: activity change, negative = inhibition [1] -7.4% | activity change, negative = inhibition [2] 17.7% | activity, negative = inhibition [3] -1.49% | Potency [4] > 20.6 µM

CCN(CC)c1nc(C)c2c(c1C#N)CC(C)(C)OC2
inactive: activity change, negative = inhibition [1] -7.83% | activity change, negative = inhibition [2] -24.4% | activity, negative = inhibition [3] 7.18% | Potency [4] > 20.6 µM

CCC(NC(=O)Nc1nccs1)(C(F)(F)F)C(F)(F)F
inactive: activity change, negative = inhibition [1] -2.44% | activity change, negative = inhibition [2] -12.7% | activity, negative = inhibition [3] -6.36% | Potency [4] > 20.6 µM

COc1ccc(C(CC(=O)O)NC(=O)OC(C)(C)C)cc1 (centres undefined)
inactive: activity change, negative = inhibition [1] 12.1% | activity change, negative = inhibition [2] -0.371% | activity, negative = inhibition [3] 3.55% | Potency [4] > 20.6 µM

CCC1SC2=NC(C)=C(C(=O)OCCOC)C(c3ccc(C(=O)OC)cc3)N2C1=O (centres undefined)
inactive: activity change, negative = inhibition [1] 17.5% | activity change, negative = inhibition [2] 6.06% | activity, negative = inhibition [3] -2.24% | Potency [4] > 20.6 µM

Cc1cccc2c1NC(C)CC2C (centres undefined)
inactive: activity change, negative = inhibition [1] 9.08% | activity change, negative = inhibition [2] 11.8% | activity, negative = inhibition [3] 13.3% | Potency [4] > 20.6 µM

O=C(c1coc(=O)c(Br)c1)N1CCCc2ccccc21
inactive: activity change, negative = inhibition [1] 11.9% | activity change, negative = inhibition [2] 0.236% | activity, negative = inhibition [3] 8.49% | Potency [4] > 20.6 µM

O=C(O)CC(SCc1ccc(C(=O)O)o1)C(=O)O (centres undefined)
inactive: activity change, negative = inhibition [1] 7.18% | activity change, negative = inhibition [2] -1.8% | activity, negative = inhibition [3] 0.837% | Potency [4] > 20.6 µM

N#Cc1c(-c2ccco2)cc(C2CC2)nc1N
inactive: activity change, negative = inhibition [1] -6.96% | activity change, negative = inhibition [2] 9.72% | activity, negative = inhibition [3] -18.4% | Potency [4] > 20.6 µM

Cc1cc(=O)oc(C)c1C(=O)NC1CC(C)(C)NC(C)(C)C1
inactive: activity change, negative = inhibition [1] -2.44% | activity change, negative = inhibition [2] -3.93% | activity, negative = inhibition [3] 0.837% | Potency [4] > 20.6 µM
